Laboratory results taken from PubChem BioAssay (NCI).
This is part of a sample that, as a whole, favours compounds with a hit. Of some 79,000 tested, about 15% had one in any assay. Unmarked numbers belong to inactive results. Active and inactive are the calls of the source. Rule as the data show it: active = growth inhibition above about 70%; inactive = the rest.

Experiment: NCI Yeast Anticancer Drug Screen. Data for the sgs1 mgt1 strain (AID 161);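 also: 0% = growth of cultures given vehicle only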
Details: S. cerevisiae sgs1 mgt1 strain, active compounds read high
Protocol: Growth inhibition of yeast strains with defined genetic alterations is measured as a screen for potential anti-cancer activity. Selected strains with alterations in DNA damage repair or cell cycle control were exposed to compounds and growth inhibition was measured relative to vehicle treated controls. The strain used in this assay is sgs1 mgt1

[1] = at 5.0 µM (retest, dose inferred, filed as 0.5)
[2] = at 50.0 µM (retest, dose inferred, filed as 5.0)

**Q.** What does the source list for `COc1ccc(Cc2nc3ccc(Cl)cc3[nH]2)cc1`?
**A.** growth inhibition [1]: 4%; growth inhibition [2]: 78% (active); growth inhibition (at 50.0 µM): 82% (active)

**Q.** With `Clc1ccc(COC(CN2CCOCC2)c2ccccc2)c(Cl)c1` (configuration not stated) as the compound, how does the growth inhibition [1] read?
**A.** The growth inhibition was 19%.

**Q.** And the growth inhibition [2]?
**A.** The growth inhibition was 98% (active).

**Q.** What about the growth inhibition (at 50.0 µM) of the same compound?
**A.** The growth inhibition was 96% (active).

**Q.** Which growth inhibition [1] does the source give for `CCN(CC)CCCCCCNc1cc(Cl)cc2cccnc12` here?
**A.** Its growth inhibition is 28%.

**Q.** And the growth inhibition [2]?
**A.** The growth inhibition was 94% (active).

**Q.** And the growth inhibition (at 50.0 µM)?
**A.** The growth inhibition was 97.5% (active).

**Q.** For `Nc1ccccc1SC(C[N+](=O)[O-])c1ccc2c(c1)OCO2` (configuration not stated), which growth inhibition [1] is on record?
**A.** Its growth inhibition is 69%.

**Q.** What about the growth inhibition [2] of the same compound?
**A.** Its growth inhibition is 99% (active).

**Q.** What about the growth inhibition (at 50.0 µM) of the same compound?
**A.** Its growth inhibition is 99% (active).

**Q.** Which growth inhibition [1] does the source give for `O=[N+]([O-])c1ccc(/C=C/[n+]2ccc3ccccc3c2)o1` here?
**A.** Its growth inhibition is 40%.

**Q.** And the growth inhibition [2]?
**A.** Its growth inhibition is 98% (active).

**Q.** What about the growth inhibition (at 50.0 µM) of the same compound?
**A.** Its growth inhibition is 98.9% (active).

**Q.** With `S=c1ncc2c([nH]1)C1c3ccccc3C2c2ccccc21` as the compound, how does the growth inhibition [1] read?
**A.** The growth inhibition was 2%.

**Q.** What about the growth inhibition [2] of the same compound?
**A.** The growth inhibition was 98% (active).

**Q.** And the growth inhibition (at 50.0 µM)?
**A.** Its growth inhibition is 90.1% (active).

**Q.** What does the source list for `CC(C)=CC1C(COC(=O)CCl)C1(C)C` (configuration not stated)?
**A.** growth inhibition [1]: -2%; growth inhibition [2]: 3%; growth inhibition (at 50.0 µM): -12.3%

**Q.** Which results are given for `O=Nc1c2n[nH]c1CCCCCCCCC2`?
**A.** growth inhibition [1]: 56%; growth inhibition [2]: 99% (active); growth inhibition (at 50.0 µM): 99.5% (active)

**Q.** With `O=C(c1ccccc1)c1ccc2cccc(O)c2n1` as the compound, how does the growth inhibition [1] read?
**A.** Its growth inhibition is -11%.

**Q.** And the growth inhibition [2]?
**A.** The growth inhibition was 55%.

**Q.** What about the growth inhibition (at 50.0 µM) of the same compound?
**A.** The growth inhibition was 90.8% (active).

**Q.** For `O=c1c(-c2ccccc2)c1-c1ccccc1`, which growth inhibition [1] is on record?
**A.** The growth inhibition was 8%.

**Q.** And the growth inhibition [2]?
**A.** The growth inhibition was 90% (active).

**Q.** What about the growth inhibition (at 50.0 µM) of the same compound?
**A.** Its growth inhibition is 98.9% (active).

**Q.** For `[O-][n+]1c2ccccc2cc2c1c1ccccc1n2O`, which growth inhibition [1] is on record?
**A.** The growth inhibition was -7%.

**Q.** What about the growth inhibition [2] of the same compound?
**A.** Its growth inhibition is -3%.

**Q.** What about the growth inhibition (at 50.0 µM) of the same compound?
**A.** The growth inhibition was 17.7%.

**Q.** Which growth inhibition [1] does the source give for `Cc1cc(Br)cc(C)c1NC(=O)C(=O)C(C(=O)c1ccc2ccccc2c1)C1OC(=O)c2ccccc21` (configuration not stated) here?
**A.** Its growth inhibition is 10%.

**Q.** What about the growth inhibition [2] of the same compound?
**A.** Its growth inhibition is 11%.

**Q.** What about the growth inhibition (at 50.0 µM) of the same compound?
**A.** Its growth inhibition is 27.7%.

**Q.** For `CN1C(=O)OC(C)(c2ccccc2)C1=O` (configuration not stated), which growth inhibition [1] is on record?
**A.** The growth inhibition was -2%.

**Q.** And the growth inhibition [2]?
**A.** Its growth inhibition is 0%.

**Q.** And the growth inhibition (at 50.0 µM)?
**A.** Its growth inhibition is -13.6%.

**Q.** Which results are given for `CCOC(=O)/C(=C\n1c(=O)sc2ccccc21)C(=O)c1ccccc1`?
**A.** growth inhibition [1]: 27%; growth inhibition [2]: 64%; growth inhibition (at 50.0 µM): 74.8% (active)
